NOD2-RIPK2 inh: NOD2-RIPK2 protein interaction inhibition | inhibition, % at 4.98 µM | AID 624267 | 0.38% of 360,000 active | CHO BLA complementation NOD2-RIPK2, CCF4 ratio; in the data active means inhibition above about 21%;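 further: 0% = vehicle only and 100% = reference blocker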
TLR4 MyD88 comp: inhibitors of human TLR4-MyD88 binding. inhibition, % at 8.4 µM. O00206+Q99836. AID 861. 0.18% of 200,000 active. HeLa CL3-4 TLR4/MyD88 BLA complementation, FRET ratio; in the data active means inhibition above about 25%;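 further: 0% = vehicle and 100% = reference inhibitor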
IDE act: activators of human insulin-degrading enzyme in cells. 0.073% of 340,000 active. HEK cells, FAbeta-B cleavage, fluorescence polarization; 0% vehicle, 100% cell-free pure enzyme wells. activation, % at 5.96 µM. AID 493087;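 active means activation above the mean of all tested compounds plus 3 SD, set per screening campaign, cut at about 17% in these data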
IDE cell inh: inhibits human insulin-degrading enzyme in HEK cells; P14735; AID 434962; inhibition, % at 5.59 µM; FAbetaB cleavage, fluorescence polarization; 0.41% of 320,000 active;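 active means percent inhibition above the average of all tested compounds plus 3 SD, set per screening campaign, cut at about 16% in these data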;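 further: IDE supplied by intact live HEK cells; FP after avidin binding of uncleaved biotin substrate so inhibition keeps polarization high; 0% = DMSO wells and 100% = 60 µM reference IDE inhibitor Ii1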
TLR9-MyD88 block: TLR9-MyD88 interaction inhibition; inhibition, % at 4.98 µM; 0.21% of 340,000 active; CHO BLA complementation TLR9-MyD88, CCF4 FRET ratio;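 active means inhibition above the mean over all tested compounds plus 3 SD, cut at about 21% in these data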;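 further: 0% = DMSO only wells and 100% = clavulanate BLA inhibitor control wells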
Target sequence (Q99836 whole entry, looked up): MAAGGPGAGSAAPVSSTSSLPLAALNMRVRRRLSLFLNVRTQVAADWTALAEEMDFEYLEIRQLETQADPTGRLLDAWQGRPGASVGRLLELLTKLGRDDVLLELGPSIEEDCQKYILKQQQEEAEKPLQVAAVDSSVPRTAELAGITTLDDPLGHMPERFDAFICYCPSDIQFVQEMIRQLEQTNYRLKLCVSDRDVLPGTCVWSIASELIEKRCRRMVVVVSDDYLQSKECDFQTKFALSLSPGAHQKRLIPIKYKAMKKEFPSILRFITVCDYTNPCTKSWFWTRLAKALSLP
Target sequence (Q9NR96 whole entry, looked up): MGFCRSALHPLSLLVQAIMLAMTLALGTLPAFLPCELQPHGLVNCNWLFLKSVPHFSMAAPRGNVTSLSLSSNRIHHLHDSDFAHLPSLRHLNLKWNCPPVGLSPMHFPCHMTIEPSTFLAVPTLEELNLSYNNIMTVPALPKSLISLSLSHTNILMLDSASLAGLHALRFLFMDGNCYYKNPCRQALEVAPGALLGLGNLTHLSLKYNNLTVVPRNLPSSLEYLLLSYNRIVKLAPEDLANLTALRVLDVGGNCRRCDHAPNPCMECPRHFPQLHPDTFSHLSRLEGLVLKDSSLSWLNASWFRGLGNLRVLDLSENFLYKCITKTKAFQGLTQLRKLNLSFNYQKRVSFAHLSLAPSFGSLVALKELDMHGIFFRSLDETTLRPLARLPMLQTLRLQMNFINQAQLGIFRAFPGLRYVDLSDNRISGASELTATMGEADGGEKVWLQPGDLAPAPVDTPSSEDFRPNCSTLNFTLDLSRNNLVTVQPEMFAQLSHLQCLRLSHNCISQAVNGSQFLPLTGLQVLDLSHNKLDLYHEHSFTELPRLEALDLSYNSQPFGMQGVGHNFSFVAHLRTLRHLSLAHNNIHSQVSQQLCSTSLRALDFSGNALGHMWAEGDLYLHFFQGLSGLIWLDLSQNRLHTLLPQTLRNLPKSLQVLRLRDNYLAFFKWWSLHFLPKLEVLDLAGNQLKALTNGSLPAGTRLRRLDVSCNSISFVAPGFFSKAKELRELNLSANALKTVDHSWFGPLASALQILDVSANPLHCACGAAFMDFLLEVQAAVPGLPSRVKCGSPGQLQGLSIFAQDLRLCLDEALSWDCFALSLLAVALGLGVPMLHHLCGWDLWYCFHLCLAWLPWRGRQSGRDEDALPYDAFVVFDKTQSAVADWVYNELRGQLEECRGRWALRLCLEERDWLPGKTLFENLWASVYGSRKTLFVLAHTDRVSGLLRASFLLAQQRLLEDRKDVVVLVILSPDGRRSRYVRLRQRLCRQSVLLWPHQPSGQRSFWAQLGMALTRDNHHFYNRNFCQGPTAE
TLR4-MyD88 conf: TLR4-MyD88 interaction inhibition confirmed | shares compounds with TLR4 MyD88 comp | HeLa CL3-4 BLA complementation, CCF4 FRET ratio | inhibition, % at 8.4 µM | 50% of 350 active;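 active means mean inhibition across three repeat runs above about 25% carried over from the earlier screen, limit read from the data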;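 further: plate controls were DMSO only for no effect and clavulanic acid blocking BLA at full dose for full effect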
BLA inhibitor ct: inhibits beta-lactamase activity, counter-screen to TLR4-MyD88 binding inhibitors; inhibition, % at 8.4 µM; shares compounds with TLR4 MyD88 comp; 63% of 350 active; HeLa BLA reporter, CCF4 FRET ratio; AID 1237;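 active means mean inhibition over three repeats above about 26% taken from the earlier screen, limit read from the data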;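 further: HeLa cells stably expressing beta-lactamase reporter as counterscreen for TLR4-MyD88 inhibitors; 0% = DMSO and 100% = clavulanic acid full inhibition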
Starred values were filed as active, the others as inactive. Hits are enriched below; roughly 0.87% of the tested compounds scored in any of these assays.

Screening COCCN1C(=O)COc2ccccc2C1C(=O)NC1CCCCC1 (configuration not stated) returned NOD2-RIPK2 inh -11.
Screening CN(C)CCN(C(=O)c1cccc2ccccc12)c1nc2cc3c(cc2s1)OCO3 returned NOD2-RIPK2 inh -2, IDE act -2, IDE cell inh -2 and TLR9-MyD88 block -3.
For O=C(NCc1ccccn1)[C@@H]1CCCN1C(=O)[C@@H]1CCCN1C(=O)c1cccs1 the results were NOD2-RIPK2 inh -7.
Screening CN(C(=O)Nc1cccc(C(F)(F)F)c1)C1CCCCC1 returned NOD2-RIPK2 inh -5, IDE act 4, IDE cell inh 2 and TLR9-MyD88 block 7.
`COc1ccccc1CNC(=O)CSc1ccc(-c2cccc([N+](=O)[O-])c2)nn1` gave NOD2-RIPK2 inh 6, TLR4 MyD88 comp -1, IDE act 3, IDE cell inh 2 and TLR9-MyD88 block -6.
`O=C(CSc1nnc(CNc2cccc(C(F)(F)F)c2)n1Cc1ccco1)NCc1ccco1` gave NOD2-RIPK2 inh -8, TLR4 MyD88 comp 26*, IDE act 5, IDE cell inh 4, TLR9-MyD88 block -1, TLR4-MyD88 conf 1 and BLA inhibitor ct 4.
For Cc1nn(-c2ccccc2)c2c1C(c1ccc(O)c(O)c1)N1C(=N2)C(Nc2ccccc2)=Nc2ccccc21 (configuration not stated) the results were NOD2-RIPK2 inh 18, TLR4 MyD88 comp 57*, IDE act -2, IDE cell inh -2, TLR9-MyD88 block 13, TLR4-MyD88 conf 52* and BLA inhibitor ct 89*.
COC(=S)N/C(=N\S(=O)(=O)c1ccc(Cl)cc1)c1ccccc1 was read as NOD2-RIPK2 inh -5, IDE act 2, IDE cell inh 1 and TLR9-MyD88 block -3.
`COc1cc2c3nnc(-c4ccc(F)cc4)c-3cn(Cc3ccccc3F)c2cc1OC` gave NOD2-RIPK2 inh 20, TLR4 MyD88 comp 62*, IDE act -1, TLR9-MyD88 block 20, TLR4-MyD88 conf 44* and BLA inhibitor ct 84*.
Screening CC(=O)C1=C(C)NC(SCC(N)=O)=C(C#N)C1c1ccco1 (configuration not stated) returned NOD2-RIPK2 inh -9, TLR4 MyD88 comp 4, IDE act 3, IDE cell inh 5 and TLR9-MyD88 block 3.
CCOC(=O)/C=C/C(=O)Nc1ccc(S(=O)(=O)Nc2c(C)cc(C)cc2C)cc1 was read as NOD2-RIPK2 inh -12, TLR4 MyD88 comp -7, IDE act -2, IDE cell inh 9 and TLR9-MyD88 block -6.
Screening CCOc1ccc(C2C=C(c3ccc(F)cc3)Nc3ncnn32)cc1 (configuration not stated) returned NOD2-RIPK2 inh 7, TLR4 MyD88 comp 26*, IDE act 5, IDE cell inh 11, TLR9-MyD88 block 7, TLR4-MyD88 conf 24 and BLA inhibitor ct 53*.
Screening COCCNC(=O)C1(C)CCN(C(=O)c2sccc2C)C1 (configuration not stated) returned NOD2-RIPK2 inh 5.
For CC(=O)Nc1ccc(Nc2c3c4c(cccc4n(C)c2=O)C(=O)c2ccccc2-3)cc1 the results were NOD2-RIPK2 inh -9, TLR4 MyD88 comp -4, IDE act 6, IDE cell inh 3 and TLR9-MyD88 block -5.
Screening COc1ccc(-n2c(-c3ccc(Br)cc3)c[n+]3c2CCc2ccccc2-3)cc1 returned NOD2-RIPK2 inh -5, TLR4 MyD88 comp 26*, IDE act 0, IDE cell inh -5, TLR9-MyD88 block 0, TLR4-MyD88 conf 25* and BLA inhibitor ct 23.
CCCCNC(=O)C[C@@H]1C[C@@]2(C(=O)OC)CCCCC=C2N(Cc2ccc3c(c2)OCO3)C1=O was read as NOD2-RIPK2 inh -5.
Screening COc1ccc(C(C(=O)NC(C)(C)C)n2c(-c3ccc(-c4ccccc4)cc3)nc3ccccc32)cc1 (configuration not stated) returned NOD2-RIPK2 inh -9.
Screening Cc1c(N2C(=O)/C(=C\C3CC=CCC3)SC2=S)c(=O)n(-c2ccccc2)n1C (configuration not stated) returned NOD2-RIPK2 inh 1, TLR4 MyD88 comp 25*, IDE act -3, IDE cell inh -1, TLR9-MyD88 block 3, TLR4-MyD88 conf 9 and BLA inhibitor ct -16.
For CCSc1nnc(-c2sc3nnc(-c4ccccc4)c(-c4ccccc4)c3c2N)o1 the results were NOD2-RIPK2 inh 11, TLR4 MyD88 comp 40*, IDE act -72, IDE cell inh 21*, TLR9-MyD88 block 3, TLR4-MyD88 conf 47* and BLA inhibitor ct 80*.
Screening COc1cc2c3nnc(-c4ccccc4)c-3cn(Cc3ccccc3F)c2cc1OC returned TLR4 MyD88 comp 33*, IDE cell inh 8, TLR4-MyD88 conf 4 and BLA inhibitor ct 31*.
Screening O=c1cc(-c2c(F)c(F)c(F)c(F)c2F)oc2c(F)c(F)c(F)c(F)c12 returned TLR4 MyD88 comp 42*, IDE cell inh 3, TLR4-MyD88 conf 38* and BLA inhibitor ct 15.
COc1ccc(-c2c3c(nc4sc(C(=O)Nc5ccccc5)c(N)c24)CCC3)cc1 was read as NOD2-RIPK2 inh 8, TLR4 MyD88 comp 25*, IDE act -7, IDE cell inh 3, TLR9-MyD88 block 9, TLR4-MyD88 conf 36* and BLA inhibitor ct 58*.
`CC(=O)c1ccc(OCC(=O)OCc2cc(-c3ccco3)on2)cc1` gave NOD2-RIPK2 inh -1, IDE act 1, IDE cell inh -3 and TLR9-MyD88 block -4.
Screening C/C(=N/N=C1\SCC(=O)N1c1ccccc1)c1ccc(C)cc1 returned NOD2-RIPK2 inh 2 and IDE cell inh 3.
`Cc1ccc(S(=O)(=O)Nc2cc(C(F)(F)F)ccc2N2CCOCC2)cc1C` gave NOD2-RIPK2 inh -7, TLR4 MyD88 comp 70*, IDE act 1, IDE cell inh -3, TLR9-MyD88 block 6, TLR4-MyD88 conf -1 and BLA inhibitor ct 1.
COc1cccc(C(=O)N2CCC[C@H]2C(=O)N2CCC[C@H]2C(=O)N(C)Cc2ccccc2)c1 was read as NOD2-RIPK2 inh -6.
For COc1ccccc1NS(=O)(=O)c1cc([N+](=O)[O-])ccc1N/N=C/c1c(C)[nH]c2ccccc12 the results were NOD2-RIPK2 inh 17, TLR4 MyD88 comp 36*, IDE act -4, IDE cell inh 8, TLR9-MyD88 block 11, TLR4-MyD88 conf 22 and BLA inhibitor ct 45*.
Screening CC(C)C(=O)Nc1cccc(-c2nc3ccccc3o2)c1 returned NOD2-RIPK2 inh 3, TLR4 MyD88 comp 26*, IDE act 3, IDE cell inh -3, TLR9-MyD88 block -11, TLR4-MyD88 conf -4 and BLA inhibitor ct -5.
CC1=NOC(=O)/C1=C\c1ccc(-c2ccc(Cl)cc2Cl)o1 was read as NOD2-RIPK2 inh -8, TLR4 MyD88 comp 28*, IDE act -6, TLR9-MyD88 block -11, TLR4-MyD88 conf 11 and BLA inhibitor ct -13.
